About 83,000 compounds went through this panel and 20% of them were active in at least one assay; those are over-represented in the sample as a whole.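 For each line, cells grew in 96-well plates with the test compound present at a single concentration for 48 hours.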 Unmarked numbers belong to inactive results. The source made the active and inactive calls. How the source made its calls: active means growth percent below 10; inactive means the rest.

Among the test systems are NCI-H23 lung; NCI-H226 lung; NCI-H322M lung; NCI-H460 lung; HOP-92 NSCLC; NCI-H522 lung; A549/ATCC NSCLC; COLO 205 colon; DU-145 prostate; K-562 leukemia; MALME-3M melanoma; MDA-MB-231 breast; RXF 393 renal; SF-268 CNS; SF-295 CNS; SF-539 CNS; UACC-257 melanoma; M14 melanoma; 786-0 renal.
Common to all, as to assay: NCI-60 one-dose screen, 48 h (100 = growth as untreated, 0 = no growth, -100 = all killed)
Holding throughout (conditions): 10 µM unless noted

As for `CCOC(=O)c1cc(C(=O)c2cc(OC)c(OC)c(OC)c2)n2c1ccc1ccccc12`, the growth in the assay on NCI-H23 lung was 50.2%; with NCI-H226 lung, 64.7%; with NCI-H322M lung it was 43.1%; in the assay on NCI-H460 lung, 14.9%; with HOP-92 NSCLC, 39.1%; with NCI-H522 lung, 2.76% (active). For the same compound, the growth with A549/ATCC NSCLC is 34.4%; with COLO 205 colon, -6.61% (active); with DU-145 prostate it was 22.1%; in the assay with K-562 leukemia, 12.3%; in the assay on MALME-3M melanoma it was 19.9%; with MDA-MB-231 breast, 49.8%. For the same compound, the growth in the assay with RXF 393 renal is -9.46% (active); with SF-268 CNS it was 49.6%; in the assay with SF-295 CNS, 22.4%; with SF-539 CNS, -13.4% (active); with UACC-257 melanoma, 63.6%; in the assay with M14 melanoma, 10.7%.

For the compound `Cn1ccc(=O)c(S(N)(=O)=O)c1`, the growth was 95.6% with NCI-H23 lung; 108% with NCI-H226 lung; 108% in the assay with NCI-H322M lung; 89.3% in the assay on HOP-92 NSCLC; 96.2% with NCI-H522 lung; 99.7% in the assay on A549/ATCC NSCLC. Moreover, the growth with 786-0 renal is 103%; with COLO 205 colon it was 117%; in the assay with DU-145 prostate, 119%; in the assay on K-562 leukemia it was 93.4%; in the assay with MALME-3M melanoma, 95.5%; with MDA-MB-231 breast, 101%. The growth is 85.8% with RXF 393 renal; 100% with SF-268 CNS; 102% in the assay on SF-295 CNS; 103% with SF-539 CNS; 109% in the assay with UACC-257 melanoma.

Consider `COc1ccc(C(=O)N2NC(=O)/C(=C/c3ccc(Br)cc3)N=C2c2ccccc2)cc1`, for which the growth with NCI-H23 lung was 93.8%; with NCI-H226 lung, 95.1%; in the assay on NCI-H322M lung it was 90.6%; in the assay on NCI-H460 lung it was 96.9%; with HOP-92 NSCLC, 64.4%; in the assay on NCI-H522 lung, 85.3%. The growth in the assay with A549/ATCC NSCLC is 87.6%; with 786-0 renal it was 90.4%; in the assay on COLO 205 colon it was 105%; in the assay with DU-145 prostate, 102%; in the assay on K-562 leukemia, 81.8%; in the assay on MALME-3M melanoma, 90.3%. Also, the growth with MDA-MB-231 breast is 83.3%; in the assay with RXF 393 renal, 99.9%; with SF-268 CNS, 89.8%; with SF-295 CNS it was 92.7%; with SF-539 CNS it was 76.8%; in the assay with UACC-257 melanoma it was 95.5%. In the assay on M14 melanoma, the growth is 79.2%.

As for `C=C1CCC[C@]2(C)CCC[C@H](C)[C@@H](OC(C)=O)[C@@H]3OC(=O)C(=C)[C@@H]3C[C@H]1O2`, the growth in the assay with NCI-H23 lung was 74.5%; in the assay on NCI-H226 lung, 78.6%; with NCI-H322M lung, 99%; with HOP-92 NSCLC, 24%; in the assay on NCI-H522 lung it was -6.33% (active); in the assay with A549/ATCC NSCLC, 83.3%. For the same compound, the growth was 91.3% in the assay with 786-0 renal; 103% in the assay with COLO 205 colon; 85.5% with DU-145 prostate; 61.7% in the assay on K-562 leukemia; 97.9% in the assay on MALME-3M melanoma; 70.7% in the assay with MDA-MB-231 breast. Also, the growth was 70.1% with RXF 393 renal; 88.7% in the assay on SF-268 CNS; 80.2% with SF-295 CNS; 88.2% in the assay with SF-539 CNS; 74.3% in the assay with UACC-257 melanoma; 83.2% in the assay with M14 melanoma.

The values are drawn from PubChem BioAssay (NCI).
